Bioassay records (PubChem)
The list is not random: actives were taken first. Their share in the collection is about 13%.
HCV inh: HCV inhibition; Huh7.5.1 HCVcc-Cre infection, luciferase reporter, 44 h; Potency, µM (series often up to 41.8 µM), for inactives: at the highest dose activity change, negative = inhibition, usual class: inhibitors; 340,000 compounds, 3.4% hits; active = well fitted inhibition curve with a large enough effect; inconclusive = small, poorly fitted or top-dose-only effect, or another doubt; inactive = no such curve, though single readings can be large or run the other way; also: potency is read from the fitted curve at half-maximal effect; % is scaled to controls: 0 for no effect and ±100 for the full control effect
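Infectious HCV cell culture screen: compound-treated cells (1,000/well, pre-plated 4 h) are infected with HCVcc-Cre at roughly 0.5 moi and grown 44 h. Infection is quantified by luciferase signal after 15 min substrate incubation at room temperature.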
LASV entry inh: blocks Lassa virus binding to or entry into cells; Lassa virus pseudotype entry inhibition, cell reporter; Potency, µM (highest dose often 37.9 µM), without a hit: at the highest dose activity change, negative = inhibition, actives largely listed as inhibitors; 300,000 compounds, 1.2% hits; AID 540256; calls by dose curve; tested in HEK293 cells; also: potency is read from the fitted curve at half-maximal effect; % is scaled to controls: 0 for no effect and ±100 for the full control effect; nearly all actives have a fitted effect of over 50% in size
Shiga toxin inh: Shiga toxin inhibition | Vero cells, Shiga toxin protein synthesis inhibition reporter | inhibition, % at 38.7 µM | 290,000 compounds, 9.2% hits; in the data active = inhibition mostly above about 28%, no sharp cut-off; inactive = mostly below about 43%; also: 0% is about no effect
MARV entry inh: inhibitors of Marburg virus binding or cell entry; Marburg virus pseudotyped entry inhibition, cell reporter; Potency, µM (top dose mostly 37.8 µM), for the others: top-dose activity change, negative = inhibition, actives largely listed as inhibitors; 300,000 compounds, 1.8% hits; calls by dose curve; tested in HEK293 cells; also: potency is read from the fitted curve at half-maximal effect; % is scaled to controls: 0 for no effect and ±100 for the full control effect
Cycloheximide cs: affects cycloheximide protein synthesis inhibition readout, counter-screen; cell reporter, cycloheximide protein synthesis inhibition counterscreen; max response, %; 300,000 compounds, 12% hits; AID 2314; in the data active = max response mostly above about 13%, no sharp cut-off; inactive = mostly below about 14%; also: read at 38.3 µM for the half of the compounds with a filed dose; 0% is about no effect
FMDV antiviral: antivirals against foot and mouth disease virus | FMDV antiviral cell-based qHTS | Potency, µM (series often up to 57.9 µM), for inactives: at the highest dose activity change, negative = inhibition, actives largely listed as inhibitors | 410,000 compounds, 1.2% hits; calls by dose curve; tested in HEK293T cells; also: read-out not given here; potency is read from the fitted curve at half-maximal effect; % is scaled to controls: 0 for no effect and ±100 for the full control effect; nearly all actives have a fitted effect of over 45% in size
Starred values were filed as active, the others as inactive; [ ] = remark or other dose.

COc1cc(/C=N/NC(=O)c2cccnc2)ccc1OCC(=O)Nc1ccc(C)cc1 was read as HCV inh -8.8%, LASV entry inh 13.9%[46.1 µM], Shiga toxin inh 21.0, MARV entry inh -0.4%[46.1 µM], Cycloheximide cs 21.1* and FMDV antiviral 20.0%.
For COc1ccccc1C(=O)Nc1nc2cc3c(cc2s1)OCCO3 the results were HCV inh inconclusive, Shiga toxin inh 60.8*, Cycloheximide cs 34.2* and FMDV antiviral 10.8%.
Screening CCOC(=O)Cc1csc(NC(=O)c2ccoc2C)n1 returned HCV inh inconclusive, LASV entry inh 8.7%, Shiga toxin inh 83.6*, MARV entry inh 14.8%, Cycloheximide cs 29.3* and FMDV antiviral 2.1%.
For CCOc1ccc(CCN2C(=S)N([C@@H](CC(C)C)CN3CCCC3CN3C(=S)NC[C@@H]3Cc3ccc(O)cc3)C[C@@H]2CC(C)C)cc1 (some centres undefined) the results were HCV inh inconclusive and FMDV antiviral -26.3%.
Screening COc1cccc(CNc2ncc(C(=O)Nc3cc(OC)c(OC)c(OC)c3)c(C)n2)c1 returned HCV inh inconclusive, Shiga toxin inh 1.2, Cycloheximide cs 13.1 and FMDV antiviral inconclusive.
For CCC(=O)Nc1cccc(NC(=S)NC(=O)c2ccccc2)c1 the results were HCV inh 0.7%, LASV entry inh inconclusive, Shiga toxin inh 15.8*, MARV entry inh -6.1%, Cycloheximide cs 53.8* and FMDV antiviral 47.5%.
`CN(Cc1ccccc1)C(=O)c1ccc(NC(=O)Cc2ccc(NC(=O)C3CCCN(C(=O)CCc4ccccc4)C3)cc2)cc1` (centres undefined) gave HCV inh 2.24µM* and FMDV antiviral inconclusive.
Cc1cccc(CNC(=O)c2cnn(-c3nccc(-c4cccs4)n3)c2C2CC2)n1 was read as FMDV antiviral -7.6%.
`Cc1cc(OCc2cc(C(=O)N(C)Cc3ccccn3)no2)cc(C)c1Cl` gave HCV inh -24.4%, LASV entry inh inconclusive, Shiga toxin inh 106.0*, MARV entry inh -1.6%, Cycloheximide cs 92.1* and FMDV antiviral 43.1%.
For CCc1ccc(N2CC(C(=O)N/N=C/c3cc([N+](=O)[O-])ccc3O)CC2=O)cc1 (centres undefined) the results were HCV inh inconclusive, LASV entry inh 7.08µM*, Shiga toxin inh -7.8, MARV entry inh -3.3%[46.1 µM], Cycloheximide cs 8.2 and FMDV antiviral -6.2%.
Screening O=C(Nc1cccc(Cl)c1)C1=Cc2cc(Cl)ccc2OC1 returned HCV inh inconclusive, LASV entry inh -2.5%, Shiga toxin inh 48.9, MARV entry inh 0.6%, Cycloheximide cs 19.5 and FMDV antiviral -2.0%.
Screening C=CCNc1nc2ccccc2c(=O)[nH]1 returned HCV inh -0.9%, LASV entry inh -0.2%, Shiga toxin inh 6.8, MARV entry inh -0.8%[46.1 µM], Cycloheximide cs -1.3 and FMDV antiviral -2.1%.
Screening O=C(O)CSc1nnc(-c2ccco2)o1 returned HCV inh 7.3%, LASV entry inh -2.2%, Shiga toxin inh -10.8, MARV entry inh 10.7%, Cycloheximide cs -2.8 and FMDV antiviral -5.5%.
O=C(NCCc1ccc2c(c1)OCCO2)c1ccccn1 was read as HCV inh -7.3%, LASV entry inh inconclusive, Shiga toxin inh 77.8*, MARV entry inh -12.1%[46.1 µM], Cycloheximide cs 41.8* and FMDV antiviral -13.4%.
Screening CC(Cc1ccccc1)N1C(=O)c2ccccc2C1=O (centres undefined) returned HCV inh 5.3%, Shiga toxin inh 49.0*, Cycloheximide cs 21.8* and FMDV antiviral 34.0%.
Screening O=S(=O)(Nc1cc(S(=O)(=O)N2CCOCC2)ccc1N1CCOCC1)c1ccc2c(c1)OCCO2 returned HCV inh -10.2%, Shiga toxin inh 11.1, Cycloheximide cs 16.2* and FMDV antiviral 0.0%.
Screening CCN1CCN(C(=O)c2ccc(-c3nc4ccccc4s3)s2)CC1 returned HCV inh inconclusive, Shiga toxin inh 103.5*, Cycloheximide cs 42.1* and FMDV antiviral 31.1%.
Cc1oc(-c2ccccc2Cl)nc1CSCC(=O)NC1CCCC1 was read as HCV inh -12.0%, LASV entry inh -13.4%, Shiga toxin inh -6.6, MARV entry inh -13.1%[46.1 µM], Cycloheximide cs -1.0 and FMDV antiviral -14.1%.
Screening CCOC(=O)c1c(N)sc(C(=O)Nc2ccccc2F)c1C returned HCV inh -5.6%, Shiga toxin inh 36.8, Cycloheximide cs 36.7* and FMDV antiviral 44.0%.
COc1ccc(CCN2CCCC(CN(C)C(=O)c3cc(C)oc3C)C2)cc1 (centres undefined) was read as HCV inh -19.6%, LASV entry inh -5.6%[46.1 µM], Shiga toxin inh 91.0*, MARV entry inh inconclusive, Cycloheximide cs 68.9* and FMDV antiviral -19.0%.
`COc1ccccc1CNCC(=O)Nc1ccc(N(C)C)cc1` gave HCV inh 14.9%, Shiga toxin inh 110.8*, Cycloheximide cs 50.0* and FMDV antiviral 41.2%.
For Cc1cc(C)cc(NC(=O)CN2C(=O)C3CC=CCC3C2=O)c1 (centres undefined) the results were HCV inh 10.8% and FMDV antiviral 2.1%.
CC(=O)Nc1ccc(SC[C@H](CC(C)C)N2CCN(CC(C)C)CCC2=O)cc1 was read as HCV inh 47.0%[8.37 µM], Shiga toxin inh -3.6, Cycloheximide cs -6.2 and FMDV antiviral 0.0%.
`CC(C)(C)C1CCc2onc(C(=O)Nc3cccnc3)c2C1` (centres undefined) gave HCV inh -3.8%, LASV entry inh 1.9%, Shiga toxin inh -11.8, MARV entry inh inconclusive, Cycloheximide cs -3.4 and FMDV antiviral -28.6%.
`Cc1cccc(NC(=O)c2nc[nH]c2C(=O)N[C@@H](CC(C)C)C(=O)OCc2ccccc2)c1` gave HCV inh 16.4%, Shiga toxin inh -8.8, Cycloheximide cs -3.3 and FMDV antiviral -13.4%.
For CC1CC(C)(C)CC2(C1)NC(=O)N(CC(=O)N(Cc1ccccc1)c1ccccc1)C2=O (centres undefined) the results were HCV inh -27.8%, LASV entry inh -7.2%, MARV entry inh inconclusive and FMDV antiviral -21.5%.
Screening O=S(=O)(c1ccc2nc(COc3ccc(Cl)cc3Cl)[nH]c2c1)N1CCOCC1 returned HCV inh inconclusive, LASV entry inh -1.2%, Shiga toxin inh 22.1, MARV entry inh -21.6% and Cycloheximide cs 14.5*.
CC(C)Cn1c(CCCNC(=O)c2ccco2)nc2ccccc21 was read as HCV inh 7.2%, Shiga toxin inh 23.8, Cycloheximide cs -2.0 and FMDV antiviral -10.6%.
For CN1CCN(C(=O)C2=C[C@@H](C(C)(C)C)C[C@@H](OCc3ccc(CO)cc3)O2)CC1 the results were HCV inh 12.0%, Shiga toxin inh -7.8, Cycloheximide cs -1.3 and FMDV antiviral inconclusive.
NC(=O)c1ccsc1NC(=O)COC(=O)Cc1ccccc1 was read as HCV inh 9.8% and FMDV antiviral inconclusive.
`CCN(CCCNC(=O)c1cc2cc3ccc(OC)cc3nc2s1)c1ccccc1` gave LASV entry inh inconclusive, MARV entry inh inconclusive and FMDV antiviral 12.1%.
Screening O=[N+]([O-])c1cncn1CCN1CCOCC1 returned HCV inh 23.3%, LASV entry inh -0.1%, MARV entry inh inconclusive and FMDV antiviral -12.7%.
